“And” between values parts separate entries of the source, which are not always exact repeats. Identical values can stand only once. Inconclusive results are not listed. Some structures have more than one record in an assay (separate samples or runs), and their calls can disagree. The source made the active and inactive calls. Unless noted, calls follow the shape of the dose curve; as a rule, active = well fitted curve in the direction sought with a large enough effect in the repeat runs; inconclusive = weak or mixed curves; inactive = no such curve, though single readings can be large; an effect the other way counts as inactive or inconclusive.
Tests used:
[1] = qHTS assay for small molecule agonists of the p53 signaling pathway (AID 651631; calls by dose curve; also: nearly all actives have a fitted effect of over 15% in size)
Method in brief: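 Quantitative high-throughput format: 4,000 p53RE-bla HCT-116 cells/well, 5 h pre-incubation, 16 h compound exposure at 37 °C, 2 h room-temperature substrate step, fluorescence intensity measured.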

[2] = qHTS assay for small molecules that induce genotoxicity in human embryonic kidney cells expressing luciferase-tagged ATAD5 (AID 651632); also: nearly all actives have a fitted effect of over 15% in size
Method in brief: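 Luminescent reporter readout, HEK293T ATAD5-luc line: 16 hr drug exposure (37C, 5% CO2) followed by Amplite, 30 min RT.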

[3] = qHTS assay for small molecule agonists of the p53 signaling pathway - cell viability (AID 651633; calls by dose curve;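 also: p53RE-bla HCT reporter cells with a stable beta-lactamase p53 reporter; series mostly up to about 83 µM; nearly all actives have a fitted effect of over 30% in size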)
Method in brief: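 p53RE-bla cells were treated with compound for 16 hours at 37 C. Cytotoxicity was then measured as CellTiter-Glo luminescence after 30 min at room temperature.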

[4] = qHTS assay for small molecules that induce genotoxicity in human embryonic kidney cells expressing luciferase-tagged ATAD5 - cell viability (AID 651634; calls by dose curve; also: nearly all actives have a fitted effect of over 25% in size)
Method in brief: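 Viability read: CellTiter-Fluor fluorescence, 30 min at 37C. Cells: HEK293T, luciferase-tagged ATAD5. Exposure: 15.5 hr, 37C, 5% CO2, compound or DMSO vehicle.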

[5] = qHTS assay for small molecule disruptors of the mitochondrial membrane potential - cell viability (AID 720634; calls by dose curve; also: nearly all actives have a fitted effect of over 20% in size; also: potency is read from the fitted curve at half-maximal effect)
Method in brief: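 HepG2, 1 hr compound, 37 C. ATP luminescence via CellTiter-Glo, 30 min RT, same well as m-MPI.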

[6] = qHTS assay for small molecule disruptors of the mitochondrial membrane potential (AID 720635); also: potency is read from the fitted curve at half-maximal effect
Method in brief: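 HepG2 cells exposed to compound 1 hr at 37C, then Mito-MPS dye 30 min. Ratio read of aggregate (540/590 nm) versus monomer (490/535 nm) fluorescence.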

[7] = qHTS assay to test for compound auto fluorescence at 590 nm (red) in HepG2 cells (AID 720674)
Method in brief: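 Seeding: 2,000 HepG2 cells/well, MEM/10% FBS, overnight 37 C. Dosing: compound vs DMSO. Incubation: 1 hr, 37 C, 5% CO2. Read: fluorescence 540 ex/590 em, Rose Bengal sodium as red reference.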

[8] = qHTS assay to test for compound auto fluorescence at 535 nm (green) in HepG2 cells (AID 720675)
[9] = qHTS assay to test for compound auto fluorescence at 460 nm (blue) in HEK293 cells (AID 720678)
Method in brief: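 Triamterene serves as the blue fluorophore standard. Compound signal at 405/460 nm is read in HEK293 wells (2,000 cells, 10% dialyzed FBS) after overnight treatment at 37C.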

[10] = qHTS assay to test for compound auto fluorescence at 590 nm (red) in HEK293 cells (AID 720679)
Method in brief: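 We plated HEK293 cells in 10% dialyzed FBS medium, let them adhere for 4-5 hr, then added 23 nL compound. Overnight at 37C and 5% CO2 preceded fluorescence measurement at 540/590nm.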

[11] = qHTS assay to test for compound auto fluorescence at 460 nm (blue) in HEK293 cell free culture (AID 720681)
Method in brief: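 Compounds were added to cell-free DMEM with 10% FBS and fluorescence read directly. The blue channel used 405 nm excitation and 460 nm emission, with triamterene as the reference fluorophore.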

[12] = qHTS assay to test for compound auto fluorescence at 535 nm (green) in HEK293 cell free culture (AID 720682)
Method in brief: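 Measurement is a direct plate read of green fluorescence (485 nm in, 535 nm out) after compound addition to serum-supplemented DMEM lacking cells, with fluorescein used to express intensities.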

[13] = qHTS assay to test for compound auto fluorescence at 590 nm (red) in HEK293 cell free culture (AID 720683)
Method in brief: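 Cell-free wells of DMEM with 10% FBS received compound, and intrinsic fluorescence was read at excitation/emission 540/590 nm. Values expressed as equivalence to Rose Bengal sodium.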

[14] = qHTS assay to test for compound auto fluorescence at 590 nm (red) in HepG2 cell free culture (AID 720684)
Method in brief: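 Compound was pinned into wells holding MEM with 10% FBS and no cells, and red fluorescence was read at Ex/Em 540/590 nm. Signal is expressed as auto fluorescence equivalency relative to Rose Bengal sodium.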

[15] = qHTS assay to test for compound auto fluorescence at 460 nm (blue) in HepG2 cell free culture (AID 720685)
Method in brief: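 Compound (23 nL) or DMSO pinned into cell-free MEM with 10% FBS; blue fluorescence read at 405/460 nm excitation/emission, expressed as auto-fluorescence equivalency to triamterene.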

[16] = qHTS assay to test for compound auto fluorescence at 535 nm (green) in HepG2 cell free culture (AID 720686)
[17] = qHTS assay to test for compound auto fluorescence at 460 nm (blue) in HepG2 cells (AID 720687)
Method in brief: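 HepG2 cells in MEM with 10% FBS, attached overnight at 37 C, were exposed to compound or DMSO for 1 hr at 37 C, 5% CO2. Blue fluorescence was read at 405/460 nm, with triamterene as reference fluorophore.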

[18] = target: Glucocorticoid receptor (Homo sapiens) (UniProt P04150); assay: qHTS assay to identify small molecule agonists of the glucocorticoid receptor (GR) signaling pathway (AID 720691; active = well fitted activation curve with a large enough effect in the signal ratio in the repeat runs, not every such curve was filed as active; the % refers to the signal ratio)
Method in brief: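 qHTS in GR-bla HeLa cells: 4 h settling at 37 C/5% CO2, 18 h compound incubation at 37 C, 2 h LiveBLAzer B/G FRET substrate at room temperature, fluorescence intensity measured.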

[19] = target: Glucocorticoid receptor (Homo sapiens) (UniProt P04150); assay: qHTS assay to identify small molecule antagonists of the glucocorticoid receptor (GR) signaling pathway (AID 720692; active = well fitted inhibition curve with a large enough effect in the signal ratio in the repeat runs, not every such curve was filed as active; the % refers to the signal ratio)
Method in brief: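 Inhibition of glucocorticoid signalling is measured in HeLa cells with a GRE-controlled beta-lactamase reporter; cells are co-treated with compound and 5 nM dexamethasone (final) for 18 h before FRET substrate readout.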

[20] = qHTS assay to test for compound auto fluorescence at 535 nm (green) in HEK293 cells (AID 720680)
% is scaled to controls: 0 for no effect and ±100 for the full control effect.

Chain of Glucocorticoid receptor (Homo sapiens) (P04150 whole entry, looked up): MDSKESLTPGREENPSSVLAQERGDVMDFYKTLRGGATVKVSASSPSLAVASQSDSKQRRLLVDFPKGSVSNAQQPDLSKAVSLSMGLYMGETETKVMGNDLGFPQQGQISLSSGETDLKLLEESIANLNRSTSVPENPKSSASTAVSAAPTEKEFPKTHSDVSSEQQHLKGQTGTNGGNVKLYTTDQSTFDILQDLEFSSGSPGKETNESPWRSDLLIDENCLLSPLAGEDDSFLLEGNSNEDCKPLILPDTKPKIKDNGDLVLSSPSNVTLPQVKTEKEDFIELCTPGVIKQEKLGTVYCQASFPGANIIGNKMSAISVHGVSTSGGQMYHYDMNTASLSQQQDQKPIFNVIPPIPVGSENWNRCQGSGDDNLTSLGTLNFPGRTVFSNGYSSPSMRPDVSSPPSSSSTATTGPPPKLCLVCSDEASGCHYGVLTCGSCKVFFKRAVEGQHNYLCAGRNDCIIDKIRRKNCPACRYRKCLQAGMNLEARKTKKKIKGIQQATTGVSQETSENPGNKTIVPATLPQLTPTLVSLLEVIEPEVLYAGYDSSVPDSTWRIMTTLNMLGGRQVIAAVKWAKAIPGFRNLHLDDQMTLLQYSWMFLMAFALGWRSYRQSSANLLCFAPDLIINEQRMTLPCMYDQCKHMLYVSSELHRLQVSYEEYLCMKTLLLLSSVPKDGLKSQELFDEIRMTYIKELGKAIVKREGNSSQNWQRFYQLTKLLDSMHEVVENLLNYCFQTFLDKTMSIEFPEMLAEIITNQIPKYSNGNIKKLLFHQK

Oc1ccccc1Cl
inactive: outcome [1] | outcome [2] | outcome [3] | outcome [4] | Potency [5] | Potency [6] | outcome [7] | outcome [8] | outcome [9] | outcome [10] | outcome [11] | outcome [12] | outcome [13] | outcome [14] | outcome [15] | outcome [16] | outcome [17] | outcome [18] | Potency [19]

CCC[CH2][Sn]([Cl])([Cl])[Cl]
inactive: outcome [1] | outcome [2] | outcome [3] | outcome [4] | Potency [5] | Potency [6] | outcome [7] | outcome [8] | outcome [9] | outcome [20] | outcome [11] | outcome [12] | outcome [13] | outcome [14] | outcome [15] | outcome [16] | outcome [17] | outcome [18]

COC(=O)c1ccccc1C(=O)OC
inactive: outcome [1] | outcome [2] | outcome [3] | outcome [4] | Potency [5] | outcome [7] | outcome [8] | outcome [9] | outcome [10] | outcome [20] | outcome [11] | outcome [12] | outcome [13] | outcome [14] | outcome [15] | outcome [16] | outcome [17] | outcome [18] | Potency [19]

Nc1c(Cl)c(Cl)nc(C(=O)O)c1Cl
inactive and 56.1 µM (active): Potency [6]
inactive: outcome [1] | outcome [2] | outcome [3] | outcome [4] | Potency [5] | outcome [8] | outcome [9] | outcome [10] | outcome [11] | outcome [12] | outcome [13] | outcome [14] | outcome [15] | outcome [16] | outcome [17] | outcome [18] | Potency [19]

Cc1ccccc1O
inactive: outcome [1] | outcome [2] | outcome [3] | outcome [4] | Potency [5] | Potency [6] | outcome [7] | outcome [8] | outcome [9] | outcome [10] | outcome [20] | outcome [11] | outcome [12] | outcome [13] | outcome [14] | outcome [15] | outcome [16] | outcome [17] | outcome [18] | Potency [19]

CC(C)N1C(=O)c2ccccc2NS1(=O)=O
inactive: outcome [1] | outcome [2] | outcome [3] | outcome [4] | Potency [5] | outcome [7] | outcome [8] | outcome [9] | outcome [10] | outcome [20] | outcome [11] | outcome [12] | outcome [13] | outcome [14] | outcome [15] | outcome [16] | outcome [17] | outcome [18] | Potency [19]
inactive and 48.6 µM (active): Potency [6]

ClCc1cccnc1
inactive: outcome [1] | outcome [2] | outcome [3] | outcome [4] | Potency [5] | Potency [6] | outcome [7] | outcome [8] | outcome [9] | outcome [20] | outcome [11] | outcome [12] | outcome [13] | outcome [14] | outcome [15] | outcome [16] | outcome [17] | outcome [18] | Potency [19]

O=c1n(Cl)c(=O)n(Cl)c(=O)n1Cl
inactive: outcome [1] | outcome [2] | outcome [3] | outcome [4] | Potency [5] | Potency [6] | outcome [8] | outcome [9] | outcome [10] | outcome [11] | outcome [12] | outcome [13] | outcome [14] | outcome [15] | outcome [16] | outcome [17] | outcome [18] | Potency [19]

c1ccc(OP(Oc2ccccc2)Oc2ccccc2)cc1
inactive: outcome [1] | outcome [2] | outcome [3] | outcome [4] | Potency [5] | outcome [7] | outcome [8] | outcome [9] | outcome [10] | outcome [20] | outcome [11] | outcome [12] | outcome [13] | outcome [14] | outcome [15] | outcome [16] | outcome [17] | outcome [18] | Potency [19]

O=C(NC(=O)c1c(F)cccc1F)Nc1cc(Cl)c(OC(F)(F)C(F)C(F)(F)F)cc1Cl (configuration not stated)
inactive: outcome [1] | outcome [2] | outcome [3] | outcome [4] | outcome [7] | outcome [8] | outcome [9] | outcome [11] | outcome [12] | outcome [13] | outcome [14] | outcome [15] | outcome [16] | outcome [17] | outcome [18] | Potency [19]
active: Potency [5] 6.68 µM and 7.7 µM | Potency [6] 5.31 µM and 7.7 µM

CCCCCCCCCCCC#N
inactive: outcome [1] | outcome [2] | outcome [3] | outcome [4] | Potency [5] | Potency [6] | outcome [8] | outcome [9] | outcome [20] | outcome [11] | outcome [12] | outcome [13] | outcome [14] | outcome [15] | outcome [16] | outcome [17] | outcome [18] | Potency [19]

CCc1cccc(C)c1N(C(=O)CCl)C(C)COC (configuration not stated)
inactive: outcome [1] | outcome [2] | outcome [3] | outcome [4] | Potency [5] | Potency [6] | outcome [7] | outcome [8] | outcome [9] | outcome [10] | outcome [20] | outcome [11] | outcome [12] | outcome [13] | outcome [14] | outcome [15] | outcome [16] | outcome [17]

Cc1cc(-c2cc(C)c(N)c(C)c2)cc(C)c1N
inactive: outcome [1] | outcome [2] | outcome [3] | outcome [4] | Potency [5] | outcome [7] | outcome [8] | outcome [9] | outcome [10] | outcome [20] | outcome [11] | outcome [12] | outcome [13] | outcome [14] | outcome [15] | outcome [16] | outcome [17] | outcome [18]

C=C(C)CCl
inactive: activation [1] -2.09% [at 8.3 µM] | outcome [2] | outcome [3] | outcome [4] | Potency [5] | Potency [6] | outcome [7] | outcome [8] | outcome [9] | outcome [10] | outcome [11] | outcome [12] | outcome [13] | outcome [14] | outcome [15] | outcome [16] | outcome [17] | outcome [18] | Potency [19]

Clc1ccc(Cl)cc1
inactive: outcome [1] | outcome [2] | outcome [3] | outcome [4] | Potency [5] | Potency [6] | outcome [8] | outcome [9] | outcome [20] | outcome [11] | outcome [12] | outcome [13] | outcome [14] | outcome [15] | outcome [16] | outcome [17] | outcome [18] | Potency [19]

O=c1[nH]c(=O)[nH]c(=O)[nH]1
inactive: outcome [1] | outcome [2] | outcome [3] | outcome [4] | Potency [5] | Potency [6] | outcome [7] | outcome [8] | outcome [9] | outcome [11] | outcome [12] | outcome [13] | outcome [14] | outcome [15] | outcome [16] | outcome [17] | outcome [18] | Potency [19]

Source: PubChem BioAssay (Tox21)
